CatL inh: inhibitors of human cathepsin L. P07711. purified cathepsin L, fluorogenic substrate, fluorescence. inhibition, %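 (tested at 10 µM)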. 58,000 tested, 0.17% active. AID 460; in the data active = inhibition above about 45%;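 note: 0% = enzyme with no compound and 100% = no enzyme blank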
E coli RNAP: Escherichia coli RNA polymerase inhibition; 62,000 tested, 0.2% active; P0A8V2; AID 559; E. coli RNA polymerase, fluorescence transcription assay; inhibition, %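 (tested at 10 µM)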; in the data active = inhibition above about 20%;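 note: 0% = enzyme without compound and 100% = no enzyme blank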
CatB inh: inhibitors of human cathepsin B; P07858; purified cathepsin B, fluorogenic substrate, fluorescence; inhibition, %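 (tested at 10 µM)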; 63,000 tested, 0.1% active; AID 453; in the data active = inhibition above about 21%;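 note: 0% = enzyme with no compound and 100% = no enzyme blank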
CatB mix inh: inhibitors of human cathepsin B in compound mixtures; inhibition, %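 (ten-compound pools at 5 µM per compound and 50 µM total)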; 62,000 tested, 0.06% active; P07858; Purified cathepsin B, AMC dipeptide fluorescence; in the data active = inhibition above about 22%, passing the limit was not always enough; inconclusive = no clear call, values can overlap the other calls;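 note: 0% = enzyme without compound and 100% = no enzyme blank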
BAP1 block: human BAP1 deubiquitinase inhibition. recombinant BAP1, Ub-AMC hydrolysis fluorescence kinetic; stronger effect = lower value. AID 436. 72,000 tested, 0.48% active. calls only at 20 µM;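 active = activity remaining at or below 50% of control, provided the compound also passes the data quality filters; inactive = the rest, including low values that fail the filters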;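 note: 100% = DMSO wells rate and 0% = substrate alone blank rate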
Target sequence (Q92560 whole entry, looked up): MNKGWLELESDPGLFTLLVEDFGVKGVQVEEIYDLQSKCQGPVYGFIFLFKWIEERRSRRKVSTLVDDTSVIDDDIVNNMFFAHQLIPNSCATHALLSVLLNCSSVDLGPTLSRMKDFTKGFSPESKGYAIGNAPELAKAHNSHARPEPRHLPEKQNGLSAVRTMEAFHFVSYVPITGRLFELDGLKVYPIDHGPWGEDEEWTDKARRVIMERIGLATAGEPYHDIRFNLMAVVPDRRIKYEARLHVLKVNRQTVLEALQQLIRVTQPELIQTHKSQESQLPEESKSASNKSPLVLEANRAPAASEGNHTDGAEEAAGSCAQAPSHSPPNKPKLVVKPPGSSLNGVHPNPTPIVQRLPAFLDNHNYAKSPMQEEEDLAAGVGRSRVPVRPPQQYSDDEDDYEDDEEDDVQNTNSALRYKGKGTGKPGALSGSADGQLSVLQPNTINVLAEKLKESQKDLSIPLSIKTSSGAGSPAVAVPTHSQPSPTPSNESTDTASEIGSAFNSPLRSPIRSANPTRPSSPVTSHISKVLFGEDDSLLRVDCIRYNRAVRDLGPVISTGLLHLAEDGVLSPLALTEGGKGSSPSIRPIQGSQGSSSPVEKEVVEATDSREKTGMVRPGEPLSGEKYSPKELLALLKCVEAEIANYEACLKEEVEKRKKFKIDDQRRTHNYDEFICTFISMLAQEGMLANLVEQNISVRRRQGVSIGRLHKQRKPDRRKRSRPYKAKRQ
CatS block: blocks human cathepsin S protease activity; P25774; recombinant cathepsin S, AMC dipeptide fluorescence, pooled mixtures; inhibition, %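 (tested at 5 µM per compound within 10-compound mixtures)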; 62,000 tested, 0.06% active; AID 501; in the data active = inhibition above about 32%, passing the limit was not always enough; inconclusive = no clear call, values can overlap the other calls;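 note: 0% = enzyme without compound and 100% = blank without enzyme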
BAP1 inh conf: BAP1 (human) enzyme inhibition, confirmed; AID 753; shares compounds with BAP1 block; % of control activity, % at 20 µM; purified BAP1, Ub-ethyl ester hydrolysis, HPLC; stronger effect = lower value; 310 tested, 8% active;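 active = percent of control activity at or below 60%; inconclusive = HPLC trace unusable from injection failure or solvent front hiding peaks; inactive = the rest, plus ubiquitin peak ratio over a set limit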
Numbers without * were called inactive; i = inactive; ? = inconclusive; / = not tested or not shown; + = active, no number. Most compounds without a hit are left out; they make up all but 0.81% or so of the library.

SMILES	CatL inh	E coli RNAP	CatB inh	CatB mix inh	BAP1 block	CatS block	BAP1 inh conf
CCOC(=O)c1oc2ccc3c(c2c1C)C(=O)CC1(CCN(C(=O)OCC)CC1)O3	-7	-3	0	-3	+	6	84
Nc1c(C(=O)NCc2ccco2)sc2nc3c(cc12)C(=O)CCC3	9	5	6	0	+	5	151
COc1ccc(-c2nnc(SCC(=O)Nc3cccc(Cl)c3)o2)cc1	/	8	-1	3	+	15	109
CN1C2C=C(N(CCc3ccccc3)C(=O)c3ccccc3)CC1CC2 (stereo not drawn)	/	/	/	/	i	/	/
Cc1ccc2[nH]c(=O)c(CN(Cc3cccs3)Cc3nnnn3Cc3ccccc3)cc2c1	17	5	4	-6	+	8	67
CC(C)OC(=O)c1cccnc1SCc1cc(=O)n2ccccc2n1	9	-5	-3	-5	+	-2	90
O=C1SC(SCc2ccccc2)=N/C1=C\c1ccco1	1	9	3	3	/	4	/
CCOC(=O)C(C(C)=O)c1c(Br)c(O)c(O)c2c(C(=O)c3ccc(C)cc3)coc12 (stereo not drawn)	-6	18	0	3	+	-9	68
CCc1cc2c(=O)c(-c3ccc4c(c3)OCO4)coc2cc1OC	/	/	/	/	i	/	/
O=C(Nc1ccc(N2CCN(C(=O)c3ccco3)CC2)c(Cl)c1)c1c(F)c(F)c(F)c(F)c1F	/	12	4	1	+	2	?
O=C(CSc1nnc(C2CC2)n1Cc1ccccc1)c1cc2ccccc2o1	5	4	1	4	+	-7	91
COc1cc(NC(=O)c2ccc(Cl)c([N+](=O)[O-])c2)c(Cl)cc1C(=O)O	/	/	/	/	i	/	/
CCn1c(=NC(=O)c2ccc(N3C(=O)CCC3=O)cc2)sc2c(OC)ccc(OC)c21	12	9	1	-1	+	-1	117
CC1=CCC2C(=O)N(c3cccc(O)c3)C(=O)C2C1 (stereo not drawn)	/	/	/	/	i	/	/
CC(C)(C)n1nnnc1C(c1cccnc1)N1CCN(C(=O)c2ccco2)CC1 (stereo not drawn)	3	8	-3	1	i	5	/
CCn1cc(C(=O)NCc2ccco2)c(=O)c2cc(S(=O)(=O)N3CCCCCC3)ccc21	-2	-5	3	-2	i	-1	/
Cc1c(Cl)cccc1NC(=O)NC1CCCCC1	-1	-4	2	0	i	-9	/
CCOC(=O)c1c(NC(=O)c2ccc(S(=O)(=O)N3CCCc4ccccc43)cc2)sc2c1CCCCC2	/	/	/	/	i	/	/
COCCn1nnnc1C(C(C)C)N(Cc1ccccc1)Cc1cc2cc(OC)ccc2[nH]c1=O (stereo not drawn)	6	6	9	2	i	0	/
C=CCn1cc(C(=O)NCc2ccco2)c(=O)c2cc(S(=O)(=O)N3CCCCCC3)ccc21	7	6	4	3	+	0	97
O=C(CSc1nnc(COc2ccc3c(c2)CCCC3)o1)Nc1ccc(F)cc1	-6	2	3	3	+	-4	93
CC1CCC/C(=C\Nc2ccc(O)cc2)C1=O (stereo not drawn)	4	4	-1	2	+	6	91
Cc1ccc2[nH]c(=O)c(CN(CCO)Cc3nnnn3CCc3ccccc3)cc2c1	-3	6	2	9	i	0	/
CCOC(=O)c1[nH]c(C)c(C(=O)Nc2cc(OC)ccc2OC)c1C	10	3	1	6	i	7	/
Cc1ccc2cc3c(NC(=O)c4ccco4)nn(CC(C)C)c3nc2c1	-16	-4	3	-2	+	0	109
SMILES	CatL inh	E coli RNAP	CatB inh	CatB mix inh	BAP1 block	CatS block	BAP1 inh conf
Cn1nc(-c2ccc(Cl)cc2)c2cc(C(=O)NC3CC3)sc21	11	5	0	2	+	5	155
CC(=O)C1=C(C)NC(SCC(=O)c2cc(Cl)ccc2Cl)=C(C#N)C1c1ccco1 (stereo not drawn)	3	5	6	0	+	-4	96
COc1ccc(N/C=C2/CCCCC2=O)cc1	8	8	4	-4	i	15	/
CCc1nc2c(cnn2-c2ccc(Cl)cc2)c(=O)n1-c1ccc(OC)cc1	/	7	3	-10	+	2	89
Cc1cccc(C(=O)Nc2cccc(-c3nc4cc(C)ccc4o3)c2C)c1	/	/	/	/	i	/	/
CC(=O)CSc1nc2c(c(=O)[nH]c(=O)n2C)n1CC(N)=O	/	/	/	/	i	/	/
Cc1cc(S(=O)(=O)N2CCN(c3ccccc3C)CC2)ccc1F	13	8	7	6	+	1	126
O=C(Cn1cnc2sc(-c3ccccc3)cc2c1=O)NCc1ccco1	10	10	2	-7	+	14	126
Cc1ccc(-n2nnnc2SCC(=O)Nc2ccc3c(c2)COC3=O)cc1C	/	5	-2	-2	+	15	77
CC1=CC(C)(C)Nc2cc(C)c(C)cc21	-6	10	1	3	+	1	49*
CCCCCn1c(SCCc2ccccc2)nc2c1c(=O)[nH]c(=O)n2C	-12	-1	-6	-7	i	-4	/
COc1ccc(OC)c(C2CC(=O)N3CN(c4cccc(Cl)c4C)CSC3=C2C#N)c1 (stereo not drawn)	19	8	10	4	+	18	104
CCOC(=O)c1ccc(NC(=O)CCc2ccc(CC)o2)cc1	0	6	0	1	+	-1	96
COc1ccc(-c2noc(-c3ccc(Cl)cc3)n2)cc1	-2	3	5	0	+	-3	77
O=c1oc2cc(OCc3ccc(F)cc3)c(Cl)cc2c2c1CCCC2	/	/	/	/	i	/	/
Nc1nc(-c2cccnc2)nn1C(=O)COc1ccccc1	-6	2	-4	5	+	-5	96
CSCCC(/C(O)=C(\C#N)c1nc2ccccc2[nH]1)N1C(=O)c2ccccc2C1=O (stereo not drawn)	10	5	-2	-2	+	-8	114
O=C(NC12CC3CC(CC(C3)C1)C2)NC12CC3CC(CC(C3)C1)C2	/	/	/	/	i	/	/
CCCCCOC(=O)CSc1nc2c(c(=O)[nH]c(=O)n2C)n1CCc1ccccc1	/	/	/	/	+	/	96
COC(=O)C(C)Nc1n[nH]c(=S)[nH]c1=O (stereo not drawn)	/	/	/	/	i	/	/
CCOc1cc(C(=S)N2CCCCC2)ccc1OC(=O)c1ccc([N+](=O)[O-])cc1	/	/	/	/	i	/	/
COCCn1nnnc1C(C(C)C)N(Cc1cccnc1)Cc1cc2cc(OC)ccc2[nH]c1=O (stereo not drawn)	6	4	-2	0	+	-4	114
O=C(c1nn2c(c1Br)NC(c1cccs1)CC2C(F)(F)F)N1CCCCC1 (stereo not drawn)	/	/	/	/	i	/	/
COc1ccc(-n2nc(C(=O)Nc3ccc4c(c3)OCO4)c3c4ccccc4n(C)c3c2=O)cc1	1	4	0	6	+	2	81
CCOC(=O)CSc1nnc(-c2ccncc2)n1-c1ccccc1	/	/	/	/	i	/	/
C=CCOC(=O)C(C#N)c1nc2ccccc2nc1N1CCN(Cc2ccc3c(c2)OCO3)CC1 (stereo not drawn)	0	-3	2	1	+	2	76
CC(=O)c1cccc(NC(=O)COc2ccc(Br)cc2C(C)(C)C)c1	/	/	/	/	i	/	/

High-throughput results as filed in PubChem.
